{
  "source": "the supplement of paper PMC4466140",
  "binders": {"B1": {"name": "unnamed (peptide)", "chain": "HAPPLPPTAPPPPSL"}},
  "data": [
    {"target": "ScBbc1", "assay": "SPOT peptide array binding signal intensity (averaged, normalized) (arbitrary units (background-subtracted, floor 0; scale differs between SH3 domains)); higher = stronger binding of the SH3 domain to the peptide", "in_short": "(§1)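 Binding signal refers to normalized, background-subtracted spot intensity averaged over replicates, expressed in arbitrary units that differ between domains. GST-fused SH3 domains from four yeast species were incubated at 10 μg/ml overnight at 4°C on cellulose membranes of synthetic 15-mer peptides with cysteines replaced by serines. Bound protein was detected with anti-GST antibody, an HRP anti-mouse secondary and luminol, and quantified with Genespotter.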", "values": [
      {"binder": "B1", "SPOT peptide array binding signal intensity": "≤ 0"}
    ]},
    {"target": "ScBem1-D1", "assay": "SPOT peptide array binding signal intensity (averaged, normalized) (arbitrary units (background-subtracted, floor 0; scale differs between SH3 domains)); higher = stronger binding of the SH3 domain to the peptide", "in_short": "as §1", "values": [
      {"binder": "B1", "SPOT peptide array binding signal intensity": "≤ 0"}
    ]},
    {"target": "ScBzz1-D1", "assay": "SPOT peptide array binding signal intensity (averaged, normalized) (arbitrary units (background-subtracted, floor 0; scale differs between SH3 domains)); higher = stronger binding of the SH3 domain to the peptide", "in_short": "as §1", "values": [
      {"binder": "B1", "SPOT peptide array binding signal intensity": "≤ 0"}
    ]},
    {"target": "ScBzz1-D2", "assay": "SPOT peptide array binding signal intensity (averaged, normalized) (arbitrary units (background-subtracted, floor 0; scale differs between SH3 domains)); higher = stronger binding of the SH3 domain to the peptide", "in_short": "as §1", "values": [
      {"binder": "B1", "SPOT peptide array binding signal intensity": "≤ 0"}
    ]},
    {"target": "ScCyk3", "assay": "SPOT peptide array binding signal intensity (averaged, normalized) (arbitrary units (background-subtracted, floor 0; scale differs between SH3 domains)); higher = stronger binding of the SH3 domain to the peptide", "in_short": "as §1", "values": [
      {"binder": "B1", "SPOT peptide array binding signal intensity": "≤ 0"}
    ]},
    {"target": "ScFus1", "assay": "SPOT peptide array binding signal intensity (averaged, normalized) (arbitrary units (background-subtracted, floor 0; scale differs between SH3 domains)); higher = stronger binding of the SH3 domain to the peptide", "in_short": "as §1", "values": [
      {"binder": "B1", "SPOT peptide array binding signal intensity": "≤ 0"}
    ]},
    {"target": "ScHof1", "assay": "SPOT peptide array binding signal intensity (averaged, normalized) (arbitrary units (background-subtracted, floor 0; scale differs between SH3 domains)); higher = stronger binding of the SH3 domain to the peptide", "in_short": "as §1", "values": [
      {"binder": "B1", "SPOT peptide array binding signal intensity": 40.5}
    ]},
    {"target": "ScHse1", "assay": "SPOT peptide array binding signal intensity (averaged, normalized) (arbitrary units (background-subtracted, floor 0; scale differs between SH3 domains)); higher = stronger binding of the SH3 domain to the peptide", "in_short": "as §1", "values": [
      {"binder": "B1", "SPOT peptide array binding signal intensity": "≤ 0"}
    ]},
    {"target": "ScLsb1", "assay": "SPOT peptide array binding signal intensity (averaged, normalized) (arbitrary units (background-subtracted, floor 0; scale differs between SH3 domains)); higher = stronger binding of the SH3 domain to the peptide", "in_short": "as §1", "values": [
      {"binder": "B1", "SPOT peptide array binding signal intensity": "≤ 0"}
    ]},
    {"target": "ScLsb2", "assay": "SPOT peptide array binding signal intensity (averaged, normalized) (arbitrary units (background-subtracted, floor 0; scale differs between SH3 domains)); higher = stronger binding of the SH3 domain to the peptide", "in_short": "as §1", "values": [
      {"binder": "B1", "SPOT peptide array binding signal intensity": "≤ 0"}
    ]},
    {"target": "ScLsb3", "assay": "SPOT peptide array binding signal intensity (averaged, normalized) (arbitrary units (background-subtracted, floor 0; scale differs between SH3 domains)); higher = stronger binding of the SH3 domain to the peptide", "in_short": "as §1", "values": [
      {"binder": "B1", "SPOT peptide array binding signal intensity": "≤ 0"}
    ]},
    {"target": "ScLsb4", "assay": "SPOT peptide array binding signal intensity (averaged, normalized) (arbitrary units (background-subtracted, floor 0; scale differs between SH3 domains)); higher = stronger binding of the SH3 domain to the peptide", "in_short": "as §1", "values": [
      {"binder": "B1", "SPOT peptide array binding signal intensity": "≤ 0"}
    ]},
    {"target": "ScMyo3", "assay": "SPOT peptide array binding signal intensity (averaged, normalized) (arbitrary units (background-subtracted, floor 0; scale differs between SH3 domains)); higher = stronger binding of the SH3 domain to the peptide", "in_short": "as §1", "values": [
      {"binder": "B1", "SPOT peptide array binding signal intensity": 1750}
    ]},
    {"target": "ScMyo5", "assay": "SPOT peptide array binding signal intensity (averaged, normalized) (arbitrary units (background-subtracted, floor 0; scale differs between SH3 domains)); higher = stronger binding of the SH3 domain to the peptide", "in_short": "as §1", "values": [
      {"binder": "B1", "SPOT peptide array binding signal intensity": 2000}
    ]},
    {"target": "ScNbp2", "assay": "SPOT peptide array binding signal intensity (averaged, normalized) (arbitrary units (background-subtracted, floor 0; scale differs between SH3 domains)); higher = stronger binding of the SH3 domain to the peptide", "in_short": "as §1", "values": [
      {"binder": "B1", "SPOT peptide array binding signal intensity": "≤ 0"}
    ]},
    {"target": "ScPex13", "assay": "SPOT peptide array binding signal intensity (averaged, normalized) (arbitrary units (background-subtracted, floor 0; scale differs between SH3 domains)); higher = stronger binding of the SH3 domain to the peptide", "in_short": "as §1", "values": [
      {"binder": "B1", "SPOT peptide array binding signal intensity": "≤ 0"}
    ]},
    {"target": "ScRvs167", "assay": "SPOT peptide array binding signal intensity (averaged, normalized) (arbitrary units (background-subtracted, floor 0; scale differs between SH3 domains)); higher = stronger binding of the SH3 domain to the peptide", "in_short": "as §1", "values": [
      {"binder": "B1", "SPOT peptide array binding signal intensity": "≤ 0"}
    ]},
    {"target": "ScSho1", "assay": "SPOT peptide array binding signal intensity (averaged, normalized) (arbitrary units (background-subtracted, floor 0; scale differs between SH3 domains)); higher = stronger binding of the SH3 domain to the peptide", "in_short": "as §1", "values": [
      {"binder": "B1", "SPOT peptide array binding signal intensity": "≤ 0"}
    ]},
    {"target": "ScSla1-D1-D2", "assay": "SPOT peptide array binding signal intensity (averaged, normalized) (arbitrary units (background-subtracted, floor 0; scale differs between SH3 domains)); higher = stronger binding of the SH3 domain to the peptide", "in_short": "as §1", "values": [
      {"binder": "B1", "SPOT peptide array binding signal intensity": "≤ 0"}
    ]},
    {"target": "ScSla1-D3", "assay": "SPOT peptide array binding signal intensity (averaged, normalized) (arbitrary units (background-subtracted, floor 0; scale differs between SH3 domains)); higher = stronger binding of the SH3 domain to the peptide", "in_short": "as §1", "values": [
      {"binder": "B1", "SPOT peptide array binding signal intensity": 1.75}
    ]},
    {"target": "SpAbp1-D1", "assay": "SPOT peptide array binding signal intensity (averaged, normalized) (arbitrary units (background-subtracted, floor 0; scale differs between SH3 domains)); higher = stronger binding of the SH3 domain to the peptide", "in_short": "as §1", "values": [
      {"binder": "B1", "SPOT peptide array binding signal intensity": "≤ 0"}
    ]},
    {"target": "SpBbc1", "assay": "SPOT peptide array binding signal intensity (averaged, normalized) (arbitrary units (background-subtracted, floor 0; scale differs between SH3 domains)); higher = stronger binding of the SH3 domain to the peptide", "in_short": "as §1", "values": [
      {"binder": "B1", "SPOT peptide array binding signal intensity": 1.5}
    ]},
    {"target": "SpBzz1-D1", "assay": "SPOT peptide array binding signal intensity (averaged, normalized) (arbitrary units (background-subtracted, floor 0; scale differs between SH3 domains)); higher = stronger binding of the SH3 domain to the peptide", "in_short": "as §1", "values": [
      {"binder": "B1", "SPOT peptide array binding signal intensity": 148}
    ]},
    {"target": "SpBzz1-D2", "assay": "SPOT peptide array binding signal intensity (averaged, normalized) (arbitrary units (background-subtracted, floor 0; scale differs between SH3 domains)); higher = stronger binding of the SH3 domain to the peptide", "in_short": "as §1", "values": [
      {"binder": "B1", "SPOT peptide array binding signal intensity": "≤ 0"}
    ]},
    {"target": "SpCyk3", "assay": "SPOT peptide array binding signal intensity (averaged, normalized) (arbitrary units (background-subtracted, floor 0; scale differs between SH3 domains)); higher = stronger binding of the SH3 domain to the peptide", "in_short": "as §1", "values": [
      {"binder": "B1", "SPOT peptide array binding signal intensity": "≤ 0"}
    ]},
    {"target": "SpHof1", "assay": "SPOT peptide array binding signal intensity (averaged, normalized) (arbitrary units (background-subtracted, floor 0; scale differs between SH3 domains)); higher = stronger binding of the SH3 domain to the peptide", "in_short": "as §1", "values": [
      {"binder": "B1", "SPOT peptide array binding signal intensity": "≤ 0"}
    ]},
    {"target": "SpHof1-2", "assay": "SPOT peptide array binding signal intensity (averaged, normalized) (arbitrary units (background-subtracted, floor 0; scale differs between SH3 domains)); higher = stronger binding of the SH3 domain to the peptide", "in_short": "as §1", "values": [
      {"binder": "B1", "SPOT peptide array binding signal intensity": "≤ 0"}
    ]},
    {"target": "SpHof1-3", "assay": "SPOT peptide array binding signal intensity (averaged, normalized) (arbitrary units (background-subtracted, floor 0; scale differs between SH3 domains)); higher = stronger binding of the SH3 domain to the peptide", "in_short": "as §1", "values": [
      {"binder": "B1", "SPOT peptide array binding signal intensity": "≤ 0"}
    ]},
    {"target": "SpHse1", "assay": "SPOT peptide array binding signal intensity (averaged, normalized) (arbitrary units (background-subtracted, floor 0; scale differs between SH3 domains)); higher = stronger binding of the SH3 domain to the peptide", "in_short": "as §1", "values": [
      {"binder": "B1", "SPOT peptide array binding signal intensity": "≤ 0"}
    ]},
    {"target": "SpLsb1", "assay": "SPOT peptide array binding signal intensity (averaged, normalized) (arbitrary units (background-subtracted, floor 0; scale differs between SH3 domains)); higher = stronger binding of the SH3 domain to the peptide", "in_short": "as §1", "values": [
      {"binder": "B1", "SPOT peptide array binding signal intensity": "≤ 0"}
    ]},
    {"target": "SpLsb4", "assay": "SPOT peptide array binding signal intensity (averaged, normalized) (arbitrary units (background-subtracted, floor 0; scale differs between SH3 domains)); higher = stronger binding of the SH3 domain to the peptide", "in_short": "as §1", "values": [
      {"binder": "B1", "SPOT peptide array binding signal intensity": "≤ 0"}
    ]},
    {"target": "SpMyo1", "assay": "SPOT peptide array binding signal intensity (averaged, normalized) (arbitrary units (background-subtracted, floor 0; scale differs between SH3 domains)); higher = stronger binding of the SH3 domain to the peptide", "in_short": "as §1", "values": [
      {"binder": "B1", "SPOT peptide array binding signal intensity": 1320}
    ]},
    {"target": "SpNbp2", "assay": "SPOT peptide array binding signal intensity (averaged, normalized) (arbitrary units (background-subtracted, floor 0; scale differs between SH3 domains)); higher = stronger binding of the SH3 domain to the peptide", "in_short": "as §1", "values": [
      {"binder": "B1", "SPOT peptide array binding signal intensity": "≤ 0"}
    ]},
    {"target": "SpPex13", "assay": "SPOT peptide array binding signal intensity (averaged, normalized) (arbitrary units (background-subtracted, floor 0; scale differs between SH3 domains)); higher = stronger binding of the SH3 domain to the peptide", "in_short": "as §1", "values": [
      {"binder": "B1", "SPOT peptide array binding signal intensity": "≤ 0"}
    ]},
    {"target": "SpRvs167", "assay": "SPOT peptide array binding signal intensity (averaged, normalized) (arbitrary units (background-subtracted, floor 0; scale differs between SH3 domains)); higher = stronger binding of the SH3 domain to the peptide", "in_short": "as §1", "values": [
      {"binder": "B1", "SPOT peptide array binding signal intensity": 2.67}
    ]},
    {"target": "SpSla1-D1-D2", "assay": "SPOT peptide array binding signal intensity (averaged, normalized) (arbitrary units (background-subtracted, floor 0; scale differs between SH3 domains)); higher = stronger binding of the SH3 domain to the peptide", "in_short": "as §1", "values": [
      {"binder": "B1", "SPOT peptide array binding signal intensity": 7}
    ]},
    {"target": "SpSla1-D3", "assay": "SPOT peptide array binding signal intensity (averaged, normalized) (arbitrary units (background-subtracted, floor 0; scale differs between SH3 domains)); higher = stronger binding of the SH3 domain to the peptide", "in_short": "as §1", "values": [
      {"binder": "B1", "SPOT peptide array binding signal intensity": "≤ 0"}
    ]}
  ]
}
